Results on 14 molecules are retold here after PubChem BioAssay (NCI).

Some test systems named below: HCT-15 colon; HT29 colon; SNB-75 CNS; SNB-19 CNS; U251 CNS; PC-3 prostate; SK-MEL-5 melanoma; UACC-62 melanoma; LOX IMVI melanoma; SK-MEL-28 melanoma.
Common to all, as to experiment: NCI-60 one-dose screen, 48 h (100 = growth as untreated, 0 = no growth, -100 = all killed)
Common to all, as to details: 10 µM unless noted

About 83,000 compounds went through this panel and 20% of them were active in at least one assay; those are over-represented in the sample as a whole.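 Activity criterion: percent growth below 10, measured after cells in 96-well plates were exposed to a single compound concentration for 48 hours.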 Values without a mark were called inactive. Active and inactive are the calls of the source.

`O=C(CCCCCCc1nc2ccc(Br)cc2[nH]1)NO`: the growth in the experiment with HCT-15 colon was 35.9%; with HT29 colon it was 1.25% (active); in the experiment on SNB-75 CNS, -2.57% (active); in the experiment with SNB-19 CNS it was 1.94% (active); in the experiment on U251 CNS, -15.4% (active); with PC-3 prostate it was 16.7%. The growth is -81.5% (active) with SK-MEL-5 melanoma, -79.8% (active) with UACC-62 melanoma, -98.9% (active) in the experiment with LOX IMVI melanoma and -16.7% (active) in the experiment on SK-MEL-28 melanoma.
Turning to `COc1cc2nccc(Oc3ccc(NC(=O)C4(C(=O)Nc5ccc(F)cc5)CC4)cc3)c2cc1Oc1ccc(N)cn1`, the growth with HCT-15 colon is 27.9%; in the experiment on HT29 colon, 9.65% (active); in the experiment on SNB-75 CNS it was -12.5% (active); in the experiment on SNB-19 CNS it was 54.5%; in the experiment on U251 CNS, 33.6%; in the experiment on PC-3 prostate, 24.5%. In addition, the figures for the growth with SK-MEL-5 melanoma, with UACC-62 melanoma and in the experiment with LOX IMVI melanoma were 39.2%, 5.29% (active) and 10.7%, respectively.
For `FC1(F)CCN(Cc2c[nH]c3cc(Cl)ccc23)C[C@H]1CCc1ccccc1`, the growth is 51% in the experiment with HCT-15 colon; 26.6% with HT29 colon; 40.8% in the experiment on SNB-75 CNS; 68% with SNB-19 CNS; 44.5% in the experiment with U251 CNS; 53.3% in the experiment with PC-3 prostate. For the same molecule, the growth was 62.7% in the experiment on SK-MEL-5 melanoma, 59.9% in the experiment with UACC-62 melanoma and 46.9% in the experiment on LOX IMVI melanoma.
Take `O=C(Cn1nncc1CN1C(=O)CSC1=O)Nc1ccc(F)cc1`: the growth is 102% in the experiment with HCT-15 colon; 105% in the experiment with HT29 colon; 85.9% with SNB-75 CNS; 101% with SNB-19 CNS; 104% with U251 CNS; 101% with PC-3 prostate. In addition, the growth in the experiment on SK-MEL-5 melanoma is 99.5%; with UACC-62 melanoma, 93.5%; in the experiment on LOX IMVI melanoma it was 94.9%.
Take `CC1=C(C(=O)Nc2ccc(F)cc2)C(c2ccccc2)C2=C(CC(C)(C)CC2=O)N1` (stereo unspecified): the growth in the experiment on HCT-15 colon is 77.8%; in the experiment on HT29 colon, 96.3%; with SNB-75 CNS it was 65.8%; in the experiment on SNB-19 CNS, 87.4%; in the experiment with U251 CNS, 69.8%; in the experiment on PC-3 prostate it was 54.6%. Also, the growth is 38.2% with SK-MEL-5 melanoma, 55.6% in the experiment with UACC-62 melanoma, 79% with LOX IMVI melanoma and 68% in the experiment with SK-MEL-28 melanoma.
With `COc1cc2c(cc1C)NC(=O)/C2=C\c1c[nH]c2ccccc12`, the growth was 58.4% with HCT-15 colon; 35.4% with HT29 colon; 37.9% with SNB-75 CNS; 84.7% with SNB-19 CNS; 61.5% in the experiment with U251 CNS; 53.3% in the experiment with PC-3 prostate. Moreover, the results for the growth in the experiment with SK-MEL-5 melanoma, in the experiment on UACC-62 melanoma and with LOX IMVI melanoma were 73.8%, 77.9% and 44.9%, respectively.
`COc1ccc(C2C=C(c3ccc(Cl)cc3)N=C3SC=CN32)cc1` (stereo unspecified): the growth was 110% with HCT-15 colon; 106% in the experiment on HT29 colon; 86.7% in the experiment with SNB-75 CNS; 115% in the experiment on SNB-19 CNS; 105% with U251 CNS; 86.7% in the experiment with PC-3 prostate. The growth with SK-MEL-5 melanoma is 111%; in the experiment with UACC-62 melanoma, 116%; in the experiment with LOX IMVI melanoma it was 99.6%; in the experiment with SK-MEL-28 melanoma it was 97.6%.
As to `O=C(/C=C/c1cc([N+](=O)[O-])ccc1Cl)c1ccccc1`, the growth in the experiment with HCT-15 colon is 110%; with HT29 colon it was 14.3%; in the experiment with SNB-75 CNS, 67.7%; with SNB-19 CNS, 87.8%; in the experiment on U251 CNS, 46%; in the experiment with PC-3 prostate, 85.4%. For the same molecule, the growth in the experiment with SK-MEL-5 melanoma was 87.3%; in the experiment on UACC-62 melanoma, 70.5%; with LOX IMVI melanoma it was -18.9% (active); in the experiment on SK-MEL-28 melanoma it was 104%.
With `c1ccc(-c2[nH]c3ccccc3c2-c2ccccc2)cc1`, the growth in the experiment on HCT-15 colon was 79.6%; with HT29 colon it was 88.4%; with SNB-75 CNS it was 84.7%; with SNB-19 CNS it was 97.5%; with U251 CNS, 87.8%; with PC-3 prostate it was 79.4%. Besides, the growth in the experiment on SK-MEL-5 melanoma was 104%; with UACC-62 melanoma, 75.8%; in the experiment on LOX IMVI melanoma, 79.8%; with SK-MEL-28 melanoma it was 119%.
`CCOC(=O)C(Nc1ccccc1)C(=O)OCC`: the growth with HCT-15 colon was 98.9%; in the experiment with HT29 colon it was 106%; in the experiment on SNB-75 CNS, 85%; in the experiment with SNB-19 CNS it was 105%; in the experiment with U251 CNS, 109%; in the experiment with PC-3 prostate, 88.1%. In addition, the growth with SK-MEL-5 melanoma was 102%; in the experiment on UACC-62 melanoma it was 104%; in the experiment with LOX IMVI melanoma it was 93.5%; in the experiment on SK-MEL-28 melanoma it was 111%.
As for `CC(CN1CCN(CCOCCO)CC1)CN1c2ccccc2Sc2ccc(Cl)cc21` (stereo unspecified), the growth is 32.7% with HCT-15 colon; -30.1% (active) in the experiment on HT29 colon; 69.7% in the experiment with SNB-75 CNS; 100% in the experiment on SNB-19 CNS; 58.6% with U251 CNS; 43.9% in the experiment on PC-3 prostate. The growth was 16.1% with SK-MEL-5 melanoma, -42.8% (active) with UACC-62 melanoma, 20.5% in the experiment with LOX IMVI melanoma and 49% in the experiment on SK-MEL-28 melanoma.
`CSCCC1NC(=O)C(C(C)=Nc2ccccc2)=C1O` (stereo unspecified): the growth in the experiment on HCT-15 colon is 117%; in the experiment with HT29 colon, 108%; with SNB-75 CNS, 88.6%; in the experiment on SNB-19 CNS it was 116%; with U251 CNS it was 111%; in the experiment with PC-3 prostate, 92.7%. In addition, the growth with SK-MEL-5 melanoma is 112%; in the experiment on UACC-62 melanoma it was 101%; in the experiment on LOX IMVI melanoma it was 105%; in the experiment with SK-MEL-28 melanoma, 110%.
On to `C=CCn1c(SCC(=O)Nc2ccc(C(=O)/C=C/c3ccccc3)cc2)nnc1-c1ccc(OC)c(OC)c1`, for which the growth was 64.2% in the experiment on HCT-15 colon; 80.1% with HT29 colon; 79.1% with SNB-75 CNS; 76.4% with SNB-19 CNS; 72.7% in the experiment with U251 CNS; 67.8% in the experiment with PC-3 prostate. In addition, the growth in the experiment with SK-MEL-5 melanoma is 61.3%; in the experiment with UACC-62 melanoma it was 72.1%; with LOX IMVI melanoma, 84.9%; in the experiment on SK-MEL-28 melanoma, 97.6%.
With `CN1CCN(Cc2ccc(NC(=O)c3cncc(C#Cc4ncc5ccccn45)c3)cc2C(F)(F)F)CC1`, the growth in the experiment on HCT-15 colon was 19.2%; with HT29 colon, 5.13% (active); with SNB-75 CNS it was 34.3%; with SNB-19 CNS, 39%; with U251 CNS it was -27.7% (active); in the experiment with PC-3 prostate it was 21.9%. Besides, the growth is 52.3% with SK-MEL-5 melanoma, 51.7% in the experiment on UACC-62 melanoma, 25.7% in the experiment with LOX IMVI melanoma and 8.57% (active) in the experiment on SK-MEL-28 melanoma.
